Values joined by “and” are separate entries in the source; they are usually repeats but may differ in a detail not shown here. Equal entries are not always repeated. Inconclusive results are not listed. Some compounds were tested as several samples or in several runs, with calls that do not always agree. Active and inactive are the calls of the source. The call rests on the fitted dose curve; in most records, active means well fitted inhibition curve with a large enough effect; inconclusive means small, poorly fitted or top-dose-only effect; inactive means no such curve, though single readings can be large or run the other way.
Test: Primary qHTS for inhibitors of nuclear receptor binding SET domain protein 2 (NSD2) in an RCH-ACV wild type WT cells (2C) (AID 1645877); further: nearly all actives have a fitted effect of over 70% in size
Conditions: RCH-ACV (leukaemia line) NSD2 WT (2C) viability, CellTiter-Glo, 72 h; series mostly up to 44.9 µM; activity change, negative = cell killing: at the top concentration
Excerpt: Assay Provider: Jonathan D. Licht, MD
University of Florida College of Medicine, Gainesville, FL
Mutations in epigenetic regulators are common in relapsed pediatric acute lymphoblastic leukemia (ALL). Here, we uncovered the mechanism underlying the relapse of ALL driven by an activating mutation of the NSD2 histone methyltransferase (p.E1099K). […] Correction of this mutation restored glucocorticoid sensitivity. The transcriptional response to glucocorticoids was blocked in NSD2 mutant cells due to depressed glucocorticoid receptor (GR) levels and the failure of glucocorticoids to autoactivate GR expression. […] Pre-treatment of NSD2 p.E1099K cell lines and PDX samples with PRC2 inhibitors reversed glucocorticoid resistance in vitro and in vivo.
High-throughput drug screening of isogenic RCH-ACV cell lines was performed at the National Center for Advancing Translational Science (NCATS), National Institutes of Health as previously described (1). Briefly, isogenic RCH-ACV NSD2 p.E1099K mutant (9B) and WT cells (2C) were plated at 500 cells/well in a 1536-well plate with a 72-hour incubation with compounds prior to addition of CellTiter-Glo to assess cell viability. NCATS libraries screened include: NPC, MIPE 5.0, Kinase and NPACT. To determine compound activity in the qHTS assay, the concentration-response data for each sample was plotted and modeled by a four-parameter logistic fit yielding IC50 and efficacy (maximal response) values. The area under the curve (AUC) of the dose-response curve ensures both efficacy (magnitude of cell killing) and potency (concentration that elicits cell killing) are accounted for in the analysis of activity.
1. Tobie D Lee, Olivia W Lee, Kyle R Brimacombe, Lu Chen, Rajarshi Guha, Sabrina Lusvarghi, Bethilehem G Tebase, Carleen Klumpp-Thomas, Robert W Robey, Suresh V Ambudkar, Min Shen, Michael M Gottesman, Matthew D Hall. A High-Throughput Screen of a Library of Therapeutics Identifies Cytotoxic Substrates of P-glycoprotein. Mol Pharmacol. 2019, Nov;96(5):629-640.
On the % scale 0 is the no-effect control and ±100 the full control effect.

SMILES	Potency	activity change, negative = cell killing	outcome
Nc1ncnc2c1ncn2[C@@H]1O[C@H](CO)[C@@H](O)[C@H]1O	5.96 µM (active) and inactive	–	–
Cc1ncc([N+](=O)[O-])n1CC(O)CCl (stereo not given)	–	1.84% (inactive)	–
NCC(=O)CCC(=O)O	–	–	inactive
NCCNCCNCCNCCN	–	-16.9% [at 9.23 µM] (inactive)	–
C[C@H](NC(CCc1ccccc1)C(=O)O)C(=O)N1CCC[C@H]1C(=O)O (stereo not given in full)	–	-11% (inactive)	–
Nc1nc2c(ncn2CCC(CO)CO)c(=O)[nH]1	inactive	–	–
COc1cc(C)c(Cc2cnc(N)nc2N)cc1OC	–	-26.6% (inactive)	–
CC1CC(OC(=O)C(O)c2ccccc2)CC(C)(C)N1C (stereo not given)	–	–	inactive
COC(=O)[C@H]1[C@H]2C[C@@H]3c4[nH]c5cc(OC)ccc5c4CCN3C[C@H]2C[C@@H](OC(=O)COc2ccc(OC)cc2)[C@@H]1OC	–	-3.45% (inactive)	–
CCOC(=O)c1ccc(O)cc1	–	-11.6% (inactive)	–
CC(=O)OCC(=O)[C@@]1(O)CC[C@H]2[C@@H]3CCC4=CC(=O)CC[C@]4(C)[C@H]3C(=O)C[C@@]21C	inactive	–	–
N[C@H]1C(O)O[C@H](CO)[C@@H](O)[C@@H]1O (stereo not given in full)	–	-10.7% (inactive)	–
O=c1cc(CO)occ1O	–	–	inactive
NC1[C@H]2CN(c3nc4c(cc3F)c(=O)c(C(=O)O)cn4-c3ccc(F)cc3F)C[C@@H]12 (stereo not given in full)	5.31 µM (active)	–	–
Nc1ccc(S(=O)(=O)NC(=O)c2ccccc2)cc1	–	4.94% (inactive)	–
COc1ccc2[nH]c(S(=O)Cc3ncc(C)c(OC)c3C)nc2n1 (stereo not given)	inactive	–	–
CSc1ccc2c(c1)N(CCC1CCCCN1C)c1ccccc1S2 (stereo not given)	3.76 µM (active)	–	–
CCCn1cnc2c1c(=O)n(CCCCC(C)=O)c(=O)n2C	–	4.49% (inactive)	–
CCN(CC)C(=O)Nc1ccc(OCC(O)CNC(C)(C)C)c(C(C)=O)c1 (stereo not given)	inactive	–	–
CCN(CC)CCNC(=O)c1c(C)[nH]c(/C=C2\C(=O)Nc3ccc(F)cc32)c1C	2.99 µM (active) and 3.72 µM (active)	–	–

SMILES	Potency	activity change, negative = cell killing	outcome
CCOC(CN1CCN(CC(C)C(=O)c2ccccc2)CC1)c1ccccc1 (stereo not given)	14.5 µM (active)	–	–
O=Cc1ccccc1C=O	–	7.52% (inactive)	–
CC(=O)NC(Cc1ccccc1)C(=O)O (stereo not given)	–	-13.7% [at 91.9 µM] (inactive)	–
COc1ccc2cc1Oc1cc3c(cc1OC)CC[N+](C)(C)[C@H]3Cc1ccc(cc1)Oc1c(OC)c(OC)cc3c1[C@@H](C2)[N+](C)(C)CC3	–	–	inactive
NC(=O)N/N=C/c1ccc([N+](=O)[O-])o1	24.3 µM (active)	–	–
C/C(=C(\CCOP(=O)(O)O)SC(=O)c1ccccc1)N(C=O)Cc1cnc(C)nc1N	–	-1.42% [at 4.96 µM] (inactive)	–
CCCCN(CCCC)CC(O)c1cc(Cl)cc2c1-c1ccc(Cl)cc1/C2=C/c1ccc(Cl)cc1 (stereo not given)	13.3 µM (active)	–	–
CN(N=O)C(=O)N[C@@H]1[C@@H](O)[C@H](O)[C@@H](CO)O[C@@H]1O	inactive	–	–
NS(=O)(=O)c1cc2c(cc1Cl)NC(CSCc1ccccc1)=NS2(=O)=O	–	-5.76% (inactive)	–
C[C@@H]1CCN(C(=O)[C@H](CCCN=C(N)N)NS(=O)(=O)c2cccc3c2NC[C@H](C)C3)[C@@H](C(=O)O)C1	–	2.51% (inactive)	–
[O-][n+]1cccc(CO)c1	–	–	inactive
Cc1c(O)cccc1C(=O)N[C@@H](CSc1ccccc1)[C@H](O)CN1C[C@H]2CCCC[C@H]2C[C@H]1C(=O)NC(C)(C)C	16.8 µM (active)	–	–
COc1ccc(S(=O)(=O)Nc2nnc(CC(C)C)s2)cc1	–	-9.31% (inactive)	–
N[C@H](C(=O)O)c1ccc(O)cc1	–	–	inactive [at 17.3 µM]
Cc1ccc2nc(N)[nH]c(=O)c2c1Sc1ccncc1	2.05 µM (active)	–	–
CCCOC(=O)c1ccccc1	–	-15.7% (inactive)	–
CC(=O)O[C@@]12CO[C@@H]1C[C@H](O)[C@@]1(C)C(=O)[C@H](O)C3=C(C)[C@@H](OC(=O)[C@H](O)[C@@H](NC(=O)OC(C)(C)C)c4ccccc4)C[C@@](O)([C@@H](OC(=O)c4ccccc4)[C@H]21)C3(C)C	0.0021 µM (active)	–	–
O=c1cc[nH]c(=S)[nH]1	–	-16.1% (inactive)	–
CC(COc1ccccc1)NC(C)C(O)c1ccc(O)cc1 (stereo not given)	–	-18.5% (inactive)	–
CC1(C)[C@@H]2CC[C@@]1(C)C(=O)C2	–	–	inactive

Reference: PubChem BioAssay (NCATS)
